Source: PubChem BioAssay
D2 ag-1 = D2 dopamine receptor (human) agonism; HEK293 T-REx D2 cells, calcium flux agonist mode; actives 0.53% (n = 340,000); AID 485358; P14416; activation, % at 2 µM;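 active means activation over 3 SD above normal in the single-dose calcium agonist read, cut at about 30% in these data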; further: 0% is about no effect
Target sequence (P14416 whole entry, looked up): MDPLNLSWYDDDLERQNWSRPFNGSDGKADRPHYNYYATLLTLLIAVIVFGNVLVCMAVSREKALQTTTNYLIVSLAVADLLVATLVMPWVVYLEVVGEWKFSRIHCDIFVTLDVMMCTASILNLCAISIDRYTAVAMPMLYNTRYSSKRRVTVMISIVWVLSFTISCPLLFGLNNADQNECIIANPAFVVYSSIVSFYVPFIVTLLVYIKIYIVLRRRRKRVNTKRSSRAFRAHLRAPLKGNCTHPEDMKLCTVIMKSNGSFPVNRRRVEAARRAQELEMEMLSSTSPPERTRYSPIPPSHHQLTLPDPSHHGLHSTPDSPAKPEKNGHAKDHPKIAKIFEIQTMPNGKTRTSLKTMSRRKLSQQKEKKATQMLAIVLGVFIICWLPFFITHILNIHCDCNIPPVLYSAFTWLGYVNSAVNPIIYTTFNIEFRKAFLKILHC
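Agonism scored from kinetic calcium signal (1 read/sec, 180 s) following compound pin transfer, after a 10 s baseline. Cells: HEK293 Trex line expressing inducible D2 receptor coupled to calcium, dye-loaded after overnight culture at 30 C.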
D2 antagonist = antagonizes the human D2 dopamine receptor | P14416 | actives 2% (n = 340,000) | HEK293 TREx D2 cells, calcium flux, dopamine EC80 | inhibition, % at 10 µM; in the data active means inhibition above about 30%; inactive means below that, where a call was filed; further: 0% is about no effect
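HEK293 T-REx D2 cells, tet-induced, calcium dye no-wash. Cpd pintool add, 180 s kinetic, then EC80 DA, 180 s kinetic. Ca flux read.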
D2 ag-2 = agonists of human D2 dopamine receptor (beta-arrestin); P14416; DiscoveRx PathHunter D2 beta-arrestin, luminescence, 90 min; 100% = 57 uM dopamine signal; activation, % (concentration not given with the values); actives 0.084% (n = 360,000); AID 624465; in the data active means activation above about 40%; inconclusive means between about 15% and that limit
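Agonist mode: compounds alone added to overnight-plated D2 PathHunter cells for 90 min at 37 C, with 57 uM final dopamine (EC100) defining full response. Beta-arrestin recruitment detected by chemiluminescent reagent, read after 1 h at ambient temperature.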
D2 PAM-1 = human D2 receptor positive allosteric modulation; P14416; DiscoveRx D2 beta-arrestin cells, luminescence, 90 min; 100% = 57 uM dopamine signal; potentiation, % (test concentration not listed); actives 0.23% (n = 360,000); in the data active means potentiation above about 50%; inconclusive means mostly about 30% to 49%
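PathHunter beta-arrestin assay in DiscoveRx D2 cells. Compounds were added with an EC20 of dopamine (50 nM final) for 90 min at 37 deg C. Luminescence was read 1 h after detection reagent, with 57 uM dopamine as the EC100 control.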
D2 PAM-2 = positive allosteric modulators of human D2 dopamine receptor. potentiation, % at 10 µM. HEK293 T-REx D2, calcium flux, EC20 dopamine potentiation. actives 0.34% (n = 340,000). P14416. AID 485347;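 active means potentiation over 3 SD above the plate norm, cut at about 30% in these data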; further: 0% is about no effect
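Calcium flux readout, no-wash dye, 1 read/s. Inducible HEK293 Trex D2 line, overnight 30 C. Compound alone 180 s (agonist flags), then EC20 dopamine, another 180 s to score potentiation.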
The depositor's hits bear a star; ? = inconclusive; . = no result shown. Only some compounds are listed: those with a hit (about 2.4% of all), similar ones and a draw of the others.

SMILES	D2 ag-1	D2 antagonist	D2 ag-2	D2 PAM-1	D2 PAM-2
O=Nc1c(O)ccc2cc(S(=O)(=O)O)ccc12	.	.	?	100*	.
CCCOc1ccc(F)cc1-c1cc(C(=O)NCc2cccs2)[nH]n1	.	.	-8	-11	.
COc1ccc2cc3cc(C(=O)NCCN4CCN(c5ccccc5F)CC4)oc3nc2c1	15	38*	5	-38	-19
COCCCn1c(SCc2nnc(-c3ccccc3)o2)nc2sc3c(c2c1=O)CCC3	1	-3	-1	1	33*
COc1ccc(CN2CCC(C(=O)c3cccc(Cl)c3)CC2)cc1	.	.	1	-4	-13
CC(C)CN(c1ccccc1)S(=O)(=O)c1nnc(NC(=O)c2ccco2)s1	0	68*	-2	-30	5
COc1cc2[nH]c(=O)n(CCCC(=O)N3CC=C(c4ccccc4)CC3)c(=O)c2cc1OC	1	3	-3	-1	4
O=C(Nc1ccccc1N1CCCC1)c1cc2ccccc2o1	0	-6	-5	-28	.
C=CCN(C)CC/C=C1\c2ccccc2CSc2ccccc21	1	68*	-2	-32	-23
CCOC(=O)C(=CNc1ccc(OC)cc1[N+](=O)[O-])C(=O)OCC	2	31*	9	8	-4
CC(NC(=O)CCC(=O)Nc1ccccc1O)c1ccccc1 (centres undefined)	.	.	-3	-12	.
Cc1ccc(-n2nc(C(=O)N(C)c3ccccc3Cl)c3c4ccccc4n(C)c3c2=O)cc1	1	.	.	.	4
Cc1ccc(S(=O)(=O)N(C)CC(=O)N(C)Cc2cccs2)cc1	.	.	-2	-11	.
CC1CN(S(=O)(=O)c2ccc(F)cc2)C(C)N1C(=O)N1CCOCC1 (centres undefined)	0	32*	-1	2	-11
CCCCCCN(C(=O)CCCCCN1C(=O)NC(c2ccc(-c3ccccc3)cc2)C(C(=O)OCc2ccccc2)=C1C)C(C(=O)NCCCC)c1ccccn1 (centres undefined)	1	31*	.	.	-10
CCCCCC(=O)Nc1ccc2oc(-c3cncc(Br)c3)nc2c1	1	-16	0	-9	11
COC(=O)CN1C(=O)C(C)(C)Oc2ccc(C(=O)Nc3ccccc3F)cc21	-1	18	3	-3	31*
O=C1C(=Cc2ccncc2)CCCc2ccccc21	.	.	-4	-10	.
Cc1ccc(-c2c[n+](Cc3ccc(Cl)cc3)c3n2CCC3)cc1	-1	-13	-6	-18	-27
Fc1ccc(CN2CCCCCC2)c(F)c1	0	7	-1	-22	-3
N/C(Cc1cccc2ccccc12)=N\OC(=O)c1ccccc1F	3	17	?	61*	-2
COc1ccc2c(c1)CC(C1(O)C(=O)Nc3ccccc31)C2=O (centres undefined)	0	7	-2	2	-1
CSc1nsc(SCC(=O)Nc2ccc(C(N)=O)cc2)n1	-3	37*	-1	2	.
O=C(CC1NCCNC1=O)Nc1cccc(F)c1 (centres undefined)	1	.	.	.	17
CCCn1ccc2c(OCC(=O)Nc3ccc(OC)c(OC)c3)cccc2c1=O	0	.	.	.	-2
SMILES	D2 ag-1	D2 antagonist	D2 ag-2	D2 PAM-1	D2 PAM-2
O=C(NCc1ccc2c(c1)OCO2)C1CCC(CNS(=O)(=O)c2cccc3nsnc23)CC1 (centres undefined)	-1	35*	-5	1	-1
O=C(NCc1ccc(Cl)cc1)C(=O)NCC(c1cccnc1)N1CCN(c2ccccc2)CC1 (centres undefined)	0	.	.	.	-5
C=CCNC(=S)NNC(=O)C(CCC(C)C)CC(C)O (centres undefined)	0	45*	2	2	-12
Oc1ccc(/C=N/N2CCCCC2)cc1O	.	.	44*	-11	-3
CC(NC(=O)CCC(=O)NC(C)c1ccccc1)c1ccccc1 (centres undefined)	0	-17	-2	-5	-3
NC(=O)c1nsc(C(=O)N(CC(=O)NCc2ccco2)c2ccccc2F)c1N	0	8	-3	-4	33*
COC(=O)CC(NS(=O)(=O)c1cccs1)c1ccccc1Cl (centres undefined)	0	35*	-5	-5	-4
Cc1cc(NC(=S)N(CCN2CCCCC2)Cc2ccco2)ccc1Cl	-7	35*	-1	-13	-21
O=C(NCc1cccs1)c1ccc2nc([C@@H]3O[C@H](CO)[C@H](O)[C@H](O)[C@H]3O)[nH]c2c1	.	.	-2	-7	.
CCOC(=O)C1=CCN(S(=O)(=O)c2ccccc2F)C1c1ccccc1 (centres undefined)	.	.	3	0	.
COc1cccc(C(=O)C2CCCN(Cc3cccc(-n4cccn4)c3)C2)c1 (centres undefined)	-1	32*	-3	-10	-23
COC(CNC(=S)Nc1ccc([N+](=O)[O-])cc1)OC	-2	35*	-1	-19	9
O=C1CC(c2nc3ccccc3[nH]2)CN1c1cccc(C(F)(F)F)c1 (centres undefined)	1	33*	-1	-8	-5
CCS(=O)(=O)c1nc2ccccc2n1CC(=O)Nc1ccccc1C(=O)OC	0	.	.	.	-9
O=C(CS(=O)(=O)c1ccc(F)cc1)NCc1ccccc1	1	34*	-6	0	0
CCc1cccc(NC(=O)Cn2c(=O)n(CC(=O)NCCc3ccccc3)c(=O)c3ccccc32)c1	1	.	.	.	.
O=C(NC1CCCCCCC1)c1cccnc1	0	-1	-3	-16	-2
CCN(CC)CCNC(=O)c1cc(Cl)c(N)cc1OC	1	82*	-7	-23	-28
Cc1ccc(C(=O)NC(=S)Nc2ccc3[nH]c(=O)[nH]c3c2)cc1	-1	46*	1	-12	3
Cc1cnc(C(=O)OCC(=O)NC(C)CCc2ccccc2)cn1 (centres undefined)	0	34*	3	-1	15
COC(=O)C1C(c2ccccc2)C(C(=O)N2CCN(C)CC2)C1c1ccccc1 (centres undefined)	0	33*	-3	8	1
CCN(CC)S(=O)(=O)c1ccc(C)c(NC(=O)CN(C)C)c1	0	5	0	-15	1
